Measurements from publication PMC11006913.

Molecular target: PRRX1 (Homo sapiens, UniProt P54821 80-166)
Assay: PBM; 200 nM protein, PBS
Details: dsDNA, one strand shown

Chain of PRRX1 (P54821 80-166): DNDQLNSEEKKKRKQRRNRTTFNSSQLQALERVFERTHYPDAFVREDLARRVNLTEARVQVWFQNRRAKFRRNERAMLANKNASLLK

Point of comparison: AAATACGA, binding signal 11 upbm affinity estimate (log intensity, higher = more binding, comparable within an allelic series). Against it:
- TGATGAAA — higher, 11.1 upbm affinity estimate (log intensity, higher = more binding, comparable within an allelic series)
- AATCAGCA — higher, 12 upbm affinity estimate (log intensity, higher = more binding, comparable within an allelic series)
- AAATATTC — higher, 11.3 upbm affinity estimate (log intensity, higher = more binding, comparable within an allelic series)
- ATTGAATG — higher, 11.6 upbm affinity estimate (log intensity, higher = more binding, comparable within an allelic series)
- TACATCAA — higher, 11.1 upbm affinity estimate (log intensity, higher = more binding, comparable within an allelic series)
- GGCTATAA — higher, 11.4 upbm affinity estimate (log intensity, higher = more binding, comparable within an allelic series)
- ACAATTCT — lower, 10.5 upbm affinity estimate (log intensity, higher = more binding, comparable within an allelic series)
- ATACCTAA — higher, 11.2 upbm affinity estimate (log intensity, higher = more binding, comparable within an allelic series)
- AATGTAAC — higher, 11.3 upbm affinity estimate (log intensity, higher = more binding, comparable within an allelic series)
- AAAAGAAT — the same, 11 upbm affinity estimate (log intensity, higher = more binding, comparable within an allelic series)
- AATATCAA — higher, 11.7 upbm affinity estimate (log intensity, higher = more binding, comparable within an allelic series)

Molecular target: HOXB6 (Homo sapiens, UniProt P17509 132-218)
Sequence (P17509 132-218): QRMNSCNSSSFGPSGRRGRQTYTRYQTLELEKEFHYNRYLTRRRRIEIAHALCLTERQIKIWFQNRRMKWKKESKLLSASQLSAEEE
Assay: PBM; 200 nM protein, PBS
Details: dsDNA, one strand shown

Point of comparison: TACTACGA, binding signal 10.1 upbm affinity estimate (log intensity, higher = more binding, comparable within an allelic series). Against it:
- CATTATGA — higher, 11 upbm affinity estimate (log intensity, higher = more binding, comparable within an allelic series)
- ATCATAAT — higher, 11.2 upbm affinity estimate (log intensity, higher = more binding, comparable within an allelic series)
- GCATAGTA — lower, 9.78 upbm affinity estimate (log intensity, higher = more binding, comparable within an allelic series)
- ATTTTTTA — higher, 10.4 upbm affinity estimate (log intensity, higher = more binding, comparable within an allelic series)
- ATTAGCGC — higher, 10.6 upbm affinity estimate (log intensity, higher = more binding, comparable within an allelic series)
- ACAAATTG — higher, 10.4 upbm affinity estimate (log intensity, higher = more binding, comparable within an allelic series)
- CTATTTTA — higher, 10.5 upbm affinity estimate (log intensity, higher = more binding, comparable within an allelic series)
- ATGTAATC — higher, 10.5 upbm affinity estimate (log intensity, higher = more binding, comparable within an allelic series)
- AAATAAAC — higher, 10.5 upbm affinity estimate (log intensity, higher = more binding, comparable within an allelic series)
- AATGTACA — higher, 10.3 upbm affinity estimate (log intensity, higher = more binding, comparable within an allelic series)
- AAGATTTA — lower, 10 upbm affinity estimate (log intensity, higher = more binding, comparable within an allelic series)
- ATATACGA — lower, 9.93 upbm affinity estimate (log intensity, higher = more binding, comparable within an allelic series)
- ACATATCT — lower, 10 upbm affinity estimate (log intensity, higher = more binding, comparable within an allelic series)
- ATAATGTG — higher, 11.1 upbm affinity estimate (log intensity, higher = more binding, comparable within an allelic series)
- AGTATCTA — higher, 10.2 upbm affinity estimate (log intensity, higher = more binding, comparable within an allelic series)
- TGTAAACA — lower, 10 upbm affinity estimate (log intensity, higher = more binding, comparable within an allelic series)
- GGTTAATA — higher, 10.9 upbm affinity estimate (log intensity, higher = more binding, comparable within an allelic series)
